# Results reported in ChEMBL document CHEMBL1157539, “Thousands of chemical starting points for antimalarial lead identification” (Nature, 2010).
# Test system: HepG2
# Experiment: GSK_TCMDC: Percent inhibition of human HepG2 cell line. Test compounds present at 10uM.
# Format: functional
row,Compound,Inhibition [%]
1,COc1cc(Nc2nccc(N3CCC(NC(=O)c4cc5ccccc5s4)C3)n2)cc(OC)c1OC (centres undefined),2
2,CCN1CCN(CCCNc2c3ccccc3nc3ccccc23)CC1.Cl,44
3,c1ccn2c(-c3ncnc(NCc4ccc5c(c4)CCO5)n3)cnc2c1,12
4,O=C(Nc1ccc2c(c1)CCC2)c1ccc(N2CCN(c3ccncc3)CC2)cn1.O=C(O)C(F)(F)F,56
5,CC[C@H](C)CNC(=O)c1ccnc(-c2ccc(CNC3Cc4ccccc4C3)cc2)c1.O=C(O)C(F)(F)F,18
6,CN1CCC(NCc2cccc(-c3ccc(S(=O)(=O)NCCc4ccccn4)c(F)c3)c2)CC1.O=C(O)C(F)(F)F,11
7,O=C(NCCCCN1CCC(c2ccc3c(c2OCc2ccccn2)CCCC3)CC1)c1ccc(NC(=O)c2ccc(Cl)cc2)cc1,31
8,Cl.O=C(C=Cc1cccc(F)c1)NC1CCC(CCN2CCc3ccc(-c4cnccn4)cc3CC2)CC1 (centres undefined),51
9,CCCN1CCN(CCCNC(=O)c2cc3c(Cl)nc4ccc(C)cc4c3s2)CC1,18
10,O=C(Nc1cccc([N+](=O)[O-])c1)Nc1cccc(C(F)(F)F)c1,0
11,COc1cccc(-c2ccc3c(-c4ccc(F)cc4)cnc(N)c3c2)c1.O=CO,27
12,C=CCc1cc(Br)ccc1OCCCOc1c(C)nc(N)nc1N.Cl,56
13,COc1ccc(C(=O)N[C@@H](CC(C)C)C(=O)NC2CC[C@@H](C)N(C(=O)Nc3ccc(Cl)cc3)CC2=O)cc1OCCN1CCOCC1 (some centres undefined),5
14,C[C@@H](N)C#Cc1cc2c(Nc3ccc(OCc4cccc(F)c4)c(Cl)c3)ncnc2s1.O=CO,17
